# Records with an inconclusive call do not appear. Active and inactive are the calls of the source. The call rests on the fitted dose curve; in most records, active means well fitted cell-killing curve with a large enough effect in the repeat runs; inconclusive means weak or mixed curves, or effect the other way; inactive means flat fitted curve, though single readings scatter.
# Experiment: qHTS RealTime-Glo MT Cell Viability Assay in HEK293 cells - 32 hour (AID 1224868); further: nearly all actives have a fitted effect of over 50% in size; on activity change, negative = cytotoxic: top concentration of the series differs between compounds
# Details: RealTime-Glo luminescence; series mostly up to 76.8 µM; activity change, negative = cytotoxic: at the top concentration
# Excerpt: National Center for Advancing Translational Sciences [NCATS]
# NIH Chemical Genomics Center [NCGC]
# U.S. Environmental Protection Agency [EPA]
# National Institutes of Environmental Health Sciences [NIEHS]
# National Toxicology Program [NTP]
# U.S. Food and Drug Administration [FDA]
# Measure of cell viability is critical in the cell-base assay. Analysis of cell viability is necessary for the characterization of cell responses to cytotoxic drugs and environmental stress. A RealTime-Glo MT Cell Viability Assay to monitor cell viability in real time of continues cell culture during 40 hours of compound treatment was used to screen Tox21 10K library compounds in Hek293 cells. The RealTime-Glo MT Cell Viability Assay is a nonlytic, homogeneous, bioluminescent method to measure cell viability in real time using a simple, plate-based method. The assay involves adding NanoLuc luciferase and a cell-permeant prosubstrate to cells in culture. Viable cells reduce the proprietary prosubstrate to generate a substrate for NanoLuc luciferase. This substrate diffuses from cells into the surrounding culture medium, where it is rapidly used by the NanoLuc Enzyme to produce a luminescent signal. The signal correlates with the number of viable cells, making the assay well suited for cytotoxicity studies.
# Tox21 Assay Protocol Summary:
# The mixture of Hek293 cell suspension and reagents were dispensed at 600cells/6 ul/well in 1536-well tissue culture treated black solid bottom plates using a Multidrop dispenser. After the assay plates were incubated at a 37 C/5% CO2 incubator for 5 hours, 23 nL of compounds dissolved in DMSO, positive and negative controls was transferred to the assay plate by a pintool work station. The plates were incubated at 37 C for 40 hours. The luminescence intensity were measured at 0h, 8h, 16h, 24h, 32h and 40h time points using ViewLux plate reader during compound treatment.
# On the % scale 0 is the no-effect control and ±100 the full control effect; potency means the concentration at half of the fitted maximal effect.
SMILES,"activity change, negative = cytotoxic",Potency
O=C(CCCl)NCCc1ccccc1,3.24% [at 35.3 µM] (inactive),
O=Cc1cc2ccccc2o1,-1.96% (inactive),
COc1c2occc2c(OC)c2c(=O)cc(C)oc12,,9.52 µM (active)
Cc1ncc([N+](=O)[O-])n1CC(C)O (stereo not given),-0.0752% [at 35.3 µM] (inactive),
O=C(CCCCC(=O)Nc1c(I)cc(I)c(C(=O)O)c1I)Nc1c(I)cc(I)c(C(=O)O)c1I,-3.79% [at 35.3 µM] (inactive),
C=CC(=O)OCC1CCCO1 (stereo not given),6.71% (inactive),
O=[N+]([O-])c1c(Cl)cc(Cl)cc1Cl,-1.77% (inactive),
CCCCOC(=O)[C@H](C)O,-1.57% (inactive),
OC1(c2ccc(Cl)cc2)CCNCC1,4.43% [at 35.3 µM] (inactive),
C=C(C)[C@@H]1CC=C(C)C(=O)C1,-5.96% (inactive),
C=C(C)c1cccc(C(C)(C)N=C=O)c1,3.38% (inactive),
CCC(C)C(=O)OCCc1ccccc1 (stereo not given),-1.02% (inactive),
CC(C)C1OCCN1CCOC(=O)NCCCCCCNC(=O)OCCN1CCOC1C(C)C (stereo not given),2.59% (inactive),
O=C(CN1CCNCC1)NC1CCCCC1,-0.0181% [at 35.3 µM] (inactive),
C#CCN[C@@H]1CCc2ccccc21,-6.35% [at 35.3 µM] (inactive),
CC(=O)CC(=O)Nc1ccc(C)cc1C,-7.9% (inactive),
c1ccc2cnccc2c1,8.57% (inactive),
O=NN(CCCl)C(=O)NC1CCCCC1,5.42% [at 35.3 µM] (inactive),
C=C(C)C1CC=C(C)C(=O)C1 (stereo not given),16.1% (inactive),
CC(=O)OC(C)=O,7.82% (inactive),

SMILES,"activity change, negative = cytotoxic",Potency
CCOC(=O)CC1(C)OCC(C)O1 (stereo not given),5.92% (inactive),
Cc1ccc2c(c1)C(=O)c1ccccc1C2=O,9.76% (inactive),
CC(C)COC(=O)c1ccccc1,4.31% (inactive),
CC(=O)CCc1ccc(OC(C)=O)cc1,3.73% (inactive),
CC(C)OC(=O)OCOP(=O)(CO[C@H](C)Cn1cnc2c(N)ncnc21)OCOC(=O)OC(C)C,4.37% [at 35.3 µM] (inactive),
COC(=O)CCCCC(CCSS/C(CCO)=C(\C)N(C=O)Cc1cnc(C)nc1N)SC(C)=O (stereo not given),1.63% [at 35.3 µM] (inactive),
C[C@H]1[C@@H](c2ccccc2)NC(=O)N1C,-12.6% (inactive),
CCC(=O)c1c(O)cc(O)cc1O,9.53% [at 35.3 µM] (inactive),
Cc1ccccc1C(N)=O,0.859% (inactive),
CNCCS(=O)(=O)O,6.89% (inactive),
COC(=O)c1ccccc1C(=O)O,2.23% (inactive),
CC1(C)Cc2cccc(N)c2O1,3.8% (inactive),
O=C1CCCCO1,1.48% (inactive),
CC(O)CC(C)O (stereo not given),0.0062% (inactive),
CC(C)Cn1cnc2c1c(=O)n(C)c(=O)n2C,5.65% [at 35.3 µM] (inactive),
Cc1ccc(C(=O)O)cc1[N+](=O)[O-],7.02% (inactive),
O=C(O)CNC(=O)CNC(=O)CNC(=O)CSC(=O)c1ccccc1,8.35% [at 35.3 µM] (inactive),
CC(=O)CC(=O)OC(C)(C)C,1.62% (inactive),
O=C(O)c1cc2ccccc2nc1C(=O)O,-2.55% (inactive),
O=C=NCC1CCCC(CN=C=O)C1 (stereo not given),0.981% (inactive),

# — PubChem BioAssay (Tox21)
